“And” between values parts separate entries of the source, which are not always exact repeats. Identical values can stand only once. Where a structure was tested more than once in an assay, its records may differ in their call. The source made the active and inactive calls. The calls were made as follows: active = hit-call score of the fitted dose curve at least 0.9, where 1 is the maximum; inactive = score below 0.9.
Assay: ATG_TCF_b_cat_CIS: Attagene CIS-FACTORIAL HepG2 Assay for human T-Cell-Factor with beta-catenin (TCF/b-cat) (AID 2282965)
Settings: HepG2 TCF/beta-catenin cis-reporter transcription, actives raise or lower the signal
Description: ATG_CIS is a cell-based, multiplexed-readout assay that uses HepG2, a human liver cell line, with measurements taken at 24 hours after chemical dosing in a 24-well plate.ATG_TCF_b_cat_CIS is one of 52 assay component(s) measured or calculated from the ATG_CIS assay. It is designed to make measurements of mRNA induction, a form of inducible reporter, as detected with fluorescence intensity signals by Reverse transcription polymerase chain reaction (RT-PCR) and Capillary electrophoresis technology.Data from the assay component ATG_TCF_b_cat_CIS was analyzed into 1 assay endpoint. This assay endpoint, ATG_TCF_b_cat_CIS, was analyzed with bidirectional fitting relative to DMSO as the negative control and baseline of activity. Using a type of inducible reporter, measures of mRNA for gain or loss-of-signal activity can be used to understand the reporter gene at the transcription factor-level as they relate to the gene TCF7 and TCF7L2 and LEF1 and TCF7L1. Furthermore, this assay endpoint can be referred to as a primary readout, because this assay has produced multiple assay endpoints where this one serves a reporter gene function. To generalize the intended target to other relatable targets, this assay endpoint is annotated to the dna binding intended target family, where the subfamily is HMG box protein.
Human liver HepG2 cells are transiently transfected with multiple reporter transcription units (MRTUs) in 6-well plates using FuGene 6 reagent (Roche; 3 ml FuGene/1 mg DNA). The MRTU constructs are regulated by a cis-regulating element (promoter). […] A major difference between the CIS and TRANS system is that in CIS activities of endogenous TFs are measured, whereas the TRANS assay evaluates changes in activities of exogenous, chimeric NR-Gal4 proteins. […] At the end of 24 hour incubation, total RNA was isolated using TriZol reagent (Invitrogen). The isolated RNA is then reverse-transcribed using oligo(dT) primer and Mo-MLV reverse transcriptase (Invitrogen) with DNAse I (Ambion) treatment for 30 min. The one-tenth of the produced cDNA was amplified by PCR using Taq DNA polymerase (Invitrogen) and two reporter sequence-specific primers. The PCR products were fluorescently labeled by primer extension with 6-arboxyfluorescein (6-FAM) 5'-labeled reporter sequence-specific primer (2 min at 95 C, 20 s at 68 C and 10 min at 72 C) and these products were digested with 5U of HpaI (New England Biolabs) for 2h at 37 C. The fragments were purified using Qiaquick PCR columns (Qiagen), analyzed on an ABI 3130xL genetic analyzer (Applied Biosystems) with peak positions identified by using a set of X-rhodamine (ROX)-labeled MapMarker1000 molecular weight standards (BioVentures). The raw capillary electrophoresis data was processed using Attagraph software (Attagene).

| SMILES | outcome | AC50 |
| --- | --- | --- |
| CC(O)C(=O)O (stereo not given) | inactive | – |
| CC(=O)NC1(c2cccc(F)c2)CCN(CC[C@@]2(c3ccc(Cl)c(Cl)c3)CN(c3ccccc3)C(=O)CO2)CC1 | – | 8.64 µM (active) |
| ClC1=C(Cl)C(Cl)(Cl)C(Cl)=C1Cl | inactive | 15.4 µM (active) |
| CC#C[C@]1(O)CC[C@H]2[C@@H]3CCC4=CC(=O)CCC4=C3[C@@H](c3ccc(N(C)C)cc3)C[C@@]21C | – | 11.3 µM (active) and 26.2 µM (active) |
| OC1CCC(C2CCCCC2)CC1 (stereo not given) | inactive | – |
| CC(C)(C)c1ccc(O)c(C(C)(C)C)c1 | inactive | – |
| CC(C)CCCCCCOC(=O)CCCCC(=O)OCCCCCCC(C)C | inactive | – |
| O=C1OC2(c3ccccc31)c1cc(Br)c(O)c(Br)c1Oc1c2cc(Br)c(O)c1Br | inactive | – |
| CCCCC(CC)COC(=O)CCCCC(=O)OCC(CC)CCCC (stereo not given) | inactive | – |
| COC(=O)CCCCC(=O)OC | inactive | – |
| OCCC(F)(F)C(F)(F)C(F)(F)C(F)(F)C(F)(F)C(F)(F)F | inactive | – |
| CCCOc1sc(C(=O)N2CCC(c3cc(CN)ccc3F)CC2)c(C)c1Br | inactive | – |
| Oc1cccc(O)c1 | inactive | – |
| COc1ccc([N+](=O)[O-])cc1N | inactive | – |
| CC[C@H](c1ccc(O)cc1)[C@@H](CC)c1ccc(O)cc1 | inactive | 9.79 µM (active) and 15.4 µM (active) and 11.1 µM (active) |
| CCCCCCCCCCCCCC[N+](C)(C)C | – | 17.2 µM (active) and 7.58 µM (active) |
| CCN(CC)CCNc1ccc(CNC=O)c2sc3ccc(OC)cc3c(=O)c12 | inactive | – |

| SMILES | outcome | AC50 |
| --- | --- | --- |
| FC(F)(I)C(F)(F)C(F)(F)C(F)(F)C(F)(F)C(F)(F)I | – | 11.1 µM (active) |
| COCC(C)O (stereo not given) | inactive | – |
| CN1CCC[C@H]1c1cccnc1 | inactive | – |
| O=[N+]([O-])c1ccc(O)cc1 | inactive | – |
| CCCCCCCCOC(=O)CCCCCCCCC(=O)OCCCCCCCC | inactive | – |
| Oc1cc2ccccc2c2ccccc12 | inactive | – |
| NC(=O)N(O)[C@@H]1C=C[C@H](Oc2cccc(Oc3ccc(F)cc3)c2)C1 | – | 33 µM (active) |
| OCCC(F)(F)C(F)(F)C(F)(F)C(F)(F)C(F)(F)C(F)(F)C(F)(F)C(F)(F)F | inactive | 33.4 µM (active) |
| O=c1c(-c2ccc(O)cc2)coc2cc(O)ccc12 | inactive | 27.9 µM (active) |
| O=C(O)c1ccccc1C(c1ccc(O)cc1)c1ccc(O)cc1 | inactive | 166 µM (active) |
| O=C(OCCOCCOC(=O)c1ccccc1)c1ccccc1 | inactive | – |
| CCC(C)(C)C1CCC(O)CC1 (stereo not given) | inactive | 100 µM (active) |
| CCCCC(CC)COC(=O)CCCCC(=O)OCc1ccccc1 (stereo not given) | inactive | – |
| C#C[C@]1(O)CC[C@H]2[C@@H]3CCC4=CC(=O)CC[C@@H]4[C@H]3CC[C@@]21C | inactive | – |
| c1ccc2c(c1)ccc1ccccc12 | inactive | – |
| CCCCCCCCCCCCN1CCCC1=O | inactive | – |
| COCC(C)OCC(C)O (stereo not given) | inactive | – |

Source: PubChem BioAssay (EPA / NIEHS)
